In all, about 16,000 compounds went through this assay and about 5,100 (32%) were called active. Roughly 25% stayed inconclusive and do not appear here. The call rests on the fitted dose curve; in most records, active means well fitted curve in the direction sought with a large enough effect; inconclusive means small, poorly fitted or top-dose-only effect, or effect the other way; inactive means no such curve, though single readings can be large or run the other way. The list shows a part of the results.
Target: Cytochrome P450 3A4 (Homo sapiens) (UniProt P08684)
Assay: Cytochrome panel assay with activity outcomes
Settings: recombinant CYP, pro-luciferin dealkylation, luminescence, p450-cyp3a4; series mostly up to 57.1 µM; activity, negative = inhibition: at the top concentration
On the % scale 0 is the no-effect control and ±100 the full control effect.

Cytochrome P450 3A4 (Homo sapiens), sequence (P08684 whole entry, looked up): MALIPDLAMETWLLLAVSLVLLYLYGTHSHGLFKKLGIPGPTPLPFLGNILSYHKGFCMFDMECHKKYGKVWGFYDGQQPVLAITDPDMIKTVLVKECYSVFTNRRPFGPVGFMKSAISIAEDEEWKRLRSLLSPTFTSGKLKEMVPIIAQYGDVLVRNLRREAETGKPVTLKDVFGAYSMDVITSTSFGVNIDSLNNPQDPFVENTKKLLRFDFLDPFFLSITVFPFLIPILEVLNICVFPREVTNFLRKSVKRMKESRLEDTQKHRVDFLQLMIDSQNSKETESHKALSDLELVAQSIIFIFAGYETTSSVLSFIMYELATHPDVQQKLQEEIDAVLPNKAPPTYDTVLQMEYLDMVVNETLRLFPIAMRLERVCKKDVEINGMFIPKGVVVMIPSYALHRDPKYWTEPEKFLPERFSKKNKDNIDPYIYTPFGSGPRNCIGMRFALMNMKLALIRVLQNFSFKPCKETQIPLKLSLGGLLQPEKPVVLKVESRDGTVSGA

Row | SMILES | activity, negative = inhibition | AC50
1 | CCOc1ccc(NCc2nnc(SCc3ccccc3Cl)n2-c2ccccc2)cc1 | – | 14.1 µM (active)
2 | N#CCCn1c(=O)c(-c2ccc(F)cc2)nc2cnc(Oc3cccc(Cl)c3)nc21 | -20.7% (inactive) | –
3 | CCN(CC)S(=O)(=O)c1ccc(OC)c(NC(=O)c2cc([N+](=O)[O-])ccc2Cl)c1 | – | 12.6 µM (active)
4 | COc1ccccc1NS(=O)(=O)c1cccc(C(=O)OCC(=O)Nc2cc(C)on2)c1 | – | 7.08 µM (active)
5 | Cc1ccc(S(=O)(=O)/C(C#N)=C/c2c(N3CC(C)OC(C)C3)nc3ccccn3c2=O)cc1 (stereo unspecified) | – | 1.41 µM (active)
6 | Cc1ccc(NC(=O)CSc2nnc(-c3ccncc3)o2)cc1 | -3.56% [at 2.29 µM] (inactive) | –
7 | Nc1nc2c(C(=O)NCc3cccs3)nnn2c2cccc(Cl)c12 | -1.06% [at 11.4 µM] (inactive) | –
8 | COc1cc([C@@H](O)CO)ccc1OS(=O)(=O)O | 2.06% (inactive) | –
9 | CCC(=O)c1ccc2c(c1)N(CCCN(C)C)c1ccccc1S2 | -19.6% (inactive) | –
10 | O=C(c1ccccc1)c1nc2ccccc2n(CCCn2c(=O)c(C(=O)c3ccccc3)nc3ccccc32)c1=O | – | 1.41 µM (active)
11 | Cc1ccc(Nc2ccc(-n3ccnc3)nn2)cc1C | – | 0.0794 µM (active)
12 | O=C(Nc1ccc(-c2csc(-c3ccccc3)n2)cc1)c1ccccc1Cl | 13.2% (inactive) | –
13 | COc1ccc(S(=O)(=O)Nc2ccc(S(=O)(=O)N3CCCCC3)cc2)cc1C | -19.1% [at 2.29 µM] (inactive) | –
14 | Cc1c(CCO)c(=O)n(C)n1C(=O)c1ccc(F)cc1 | -28.6% (inactive) | –
15 | N#CCCn1c(=O)cnc2cnc(OCc3ccccc3)nc21 | -26.2% (inactive) | –
16 | Cc1ccc(CS(=O)(=O)CCC(=O)NCCCN2CCCC2=O)cc1 | 1.96% (inactive) | –
17 | CC1(C)CCC(NC(=O)[C@H](N)CCC(=O)O)CC1 | -1.71% (inactive) | –
18 | COc1ccccc1CNc1ccnc(-c2ccccc2C(F)(F)F)n1 | – | 12.6 µM (active)
19 | Cc1cc(C)cc(NC(=O)CCc2nc3ccccc3[nH]2)c1 | – | 2.82 µM (active)
20 | CCOc1cc(-c2noc(N)c2C#N)cc(OCC)c1OCC | – | 0.2 µM (active)
21 | O=C1C[C@H]2C(=O)[C@@H]1[C@@H](C(=O)O)[C@H]2C(=O)O | -3.12% [at 11.4 µM] (inactive) | –

Row | SMILES | activity, negative = inhibition | AC50
22 | NC(=O)c1nn(-c2ccccc2)c(=O)cc1O | 19% (inactive) | –
23 | Cc1ccc(SCN2CCCCC2)cc1 (tested in a mixture with another compound) | -20% [at 11.4 µM] (inactive) | –
24 | COc1ccc(/C=N/NC(=O)CCCOc2ccc(Cl)cc2Cl)cc1[N+](=O)[O-] | – | 14.1 µM (active)
25 | CCOc1ccc(C(F)(F)F)cc1NC(C)=O | -25.1% (inactive) | –
26 | O=C(Oc1ccccc1)N1CCC2(CC1)CCN(c1ccncc1)CC2 | -14.1% (inactive) | –
27 | Oc1c(Cl)cc(CN(Cc2cc(Cl)c(O)c(Cl)c2)C2CCCCC2)cc1Cl | -4.66% [at 11.4 µM] (inactive) | –
28 | O=C(NCCOC(=O)c1ccc(C(=O)OCCNC(=O)c2cccnc2)s1)c1cccnc1 | – | 2.51 µM (active)
29 | Cc1nn(Cc2c(F)c(F)c(F)c(F)c2F)c(C)c1NC(=O)c1cccc(COc2ccc(Cl)cc2)c1 | -20.6% [at 2.29 µM] (inactive) | –
30 | O=C(NCC1CCCO1)C(c1cccnc1)N(C(=O)Cc1cccs1)c1cccnc1 (stereo unspecified) | -17.2% [at 2.29 µM] (inactive) | –
31 | COc1cc(CNCc2cccs2)ccc1OCC(N)=O | -8.51% (inactive) | –
32 | CCCCCCCNS(=O)(=O)c1cccc2c(Cl)cccc12 | – | 7.94 µM (active)
33 | O=C1CC(c2ccc3c(c2)OCO3)CN1 (stereo unspecified) | -2.08% [at 2.29 µM] (inactive) | –
34 | CS(=O)(=O)N1CCN(c2c(Cl)cccc2[N+](=O)[O-])CC1 | 15.1% (inactive) | –
35 | CCc1cc2c(NCCO)ncnc2s1 | -18.7% (inactive) | –
36 | COc1ccccc1-c1nc(NCCNC(C)=O)c2ccccc2n1 | -27.3% (inactive) | –
37 | NCCCCCCNS(=O)(=O)c1cccc2ccccc12 | – | 6.31 µM (active)
38 | NC(=O)C1(NC(=O)[C@@H]2CC3(CC(c4cccc(NC(=O)c5cc([N+](=O)[O-])cc([N+](=O)[O-])c5)c4)=NO3)CN2C(=O)c2ccccc2)CC1 (stereo partly specified) | – | 3.16 µM (active)
39 | Cc1[nH]nc(-c2ccc(O)cc2O)c1-c1ccc(Cl)cc1 | – | 3.55 µM (active)
40 | CCNc1ncc2nc(CCc3ccccc3)c(=O)n(-c3ccccc3)c2n1 | – | 5.01 µM (active)
41 | Cc1noc(C)c1C(=O)N1CCC[C@@]2(CCN(c3ncccn3)C2)C1 | -27.9% (inactive) | –
42 | O=C(NC(=S)Nc1ccc2c(c1)OCO2)c1ccccc1 | – | 0.631 µM (active)

Row | SMILES | activity, negative = inhibition | AC50
43 | O=C1c2cccc3c(Nc4ccccc4Cl)c([N+](=O)[O-])cc(c23)C(=O)N1CCO | – | 14.1 µM (active)
44 | NC(=O)c1ccc(-c2nc(-c3ccc4c(c3)OCO4)c(-c3ccccn3)[nH]2)cc1 | – | 10 µM (active)
45 | O=Nc1c(-c2c(O)[nH]c3ccccc23)[nH]c2ccccc12 | – | 7.94 µM (active)
46 | Cn1c(C(=O)Nc2ccccc2)cc2sccc21 | – | 25.1 µM (active)
47 | COc1cccc(-c2ccc3ncnc(NC4CC4)c3c2)c1 | – | 2 µM (active)
48 | O=C(O)c1ccccc1C(=O)NCc1ccc(F)cc1 | 12.7% (inactive) | –
49 | C[C@H](NC(=O)Cn1cncn1)c1ccccc1 | – | inactive
50 | Cc1ccc(S(=O)(=O)Oc2cc(N)c3c(n2)CCC3)cc1 | -14.1% [at 11.4 µM] (inactive) | –
51 | COc1ccc(-c2coc3cc(OC)cc(O)c3c2=O)cc1 | -21.8% (inactive) | –
52 | CCOc1ccc(C(=O)NC(=S)N(Cc2ccccc2)Cc2ccccc2)cc1 | – | 10 µM (active)
53 | Cc1ccc(NC(=O)c2ccc(CSc3nnc(-c4ccncc4)n3C)cc2)cc1 | -1.69% (inactive) | –
54 | COc1ccc([C@H](O)c2ccccn2)cc1 | -5.07% [at 11.4 µM] (inactive) | –
55 | C[C@@H](C(=O)Nc1ccc2ccccc2c1)[C@H]1C[C@]1(C)[C@H](NS(=O)(=O)c1ccc(-c2ccccc2)cc1)c1ccccc1 | – | 10 µM (active)
56 | O=C(/C=C/c1ccccc1)NNC(=O)c1cccnc1 | -12% [at 2.29 µM] (inactive) | –
57 | COc1cccc(-c2cncnc2NCc2cccnc2)c1 | – | 1.26 µM (active)
58 | C=CCSc1nc(NC)c2sccc2n1 | – | 25.1 µM (active)
59 | Brc1[nH]nc2ccccc12 | -8.63% (inactive) | –
60 | Cc1cc(=O)oc(C)c1C(=O)N1CCCCC1 | 5.9% (inactive) | –
61 | c1cncc(-c2cc(NCc3cccs3)ncn2)c1 | – | 2.51 µM (active)

From PubChem BioAssay AID1851 (National Center for Advancing Translational Sciences (NCATS), 2009)
